Measurements reported in PubChem BioAssay.
Calls of active or inactive are those of the source. Unless noted, no rule for the calls is given here.

How the values were obtained:
[1] = test system: XIP peptide (Xip251-270) binding; test: XIP fragment 251-270 binding compounds – biochemical, small-molecule microarray, fluorescence 635/667 nm, 0.1 µg/mL protein, primary screen (AID 1182); details: fluorescent protein binding, 635 nm, higher = more signal, called active from +8 up or from −8 down
[2] = test system: XIP peptide (Xip251-270); test: compounds binding XIP fragment 251-270 – biochemical, small-molecule microarray, fluorescence 635/667 nm, 0.5 µg/mL protein, primary screen (AID 1183); details: fluorescence 635 nm, higher = more signal
[3] = blood-stage malaria parasite viability loss – strain 3D7, DAPI fluorescence, 100 nL, primary screen (AID 1184);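 also: parasites grown inside human red blood cells in medium with human serum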; details: P. falciparum 3D7 growth, 3 d, higher = more signal
[4] = target: Homeobox protein Hox-A13 (Mus musculus) (UniProt Q62424); test: disruptors of Hoxa13 oligonucleotide interaction – biochemical, fluorescence polarization, labeled oligonucleotide, primary screen (AID 1185); details: Hoxa13:DNA binding, 15 min, higher = more signal, called active from +8 up or from −8 down
[5] = blockers of DNA damage checkpoint Chk1 activation – imaging, HeLa, hydroxyurea, phospho-Chk1 antibody, percent positive cells, primary screen (AID 1186); details: hydroxyurea-induced phospho-Chk1 immunofluorescence imaging, higher = more signal
[6] = blockers of DNA damage checkpoint Chk1 activation – imaging, HeLa, hydroxyurea, phospho-Chk1 nuclear intensity, primary screen (AID 1187); details: hydroxyurea-induced phospho-Chk1 immunofluorescence imaging, higher = more signal

Homeobox protein Hox-A13 (Mus musculus), sequence (Q62424 whole entry, looked up): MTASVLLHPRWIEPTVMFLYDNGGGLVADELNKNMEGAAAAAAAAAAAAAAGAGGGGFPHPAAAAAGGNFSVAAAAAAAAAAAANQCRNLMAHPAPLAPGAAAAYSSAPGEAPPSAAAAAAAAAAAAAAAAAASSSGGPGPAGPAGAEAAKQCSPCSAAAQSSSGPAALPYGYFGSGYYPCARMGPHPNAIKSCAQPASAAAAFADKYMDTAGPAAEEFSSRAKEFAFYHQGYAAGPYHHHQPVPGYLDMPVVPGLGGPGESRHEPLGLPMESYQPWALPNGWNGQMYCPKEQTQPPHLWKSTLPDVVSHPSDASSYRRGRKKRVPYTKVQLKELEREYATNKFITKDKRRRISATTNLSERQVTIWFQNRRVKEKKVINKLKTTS

SMILES | composite z-score [1] | composite z-score [2] | z-score [3] | z-score [4] | z-score [5] | z-score [6]
COC(=O)[C@H](Cc1ccccc1)N1CC(/C=C/C2CC2)=C[C@@H]1[C@@H](O)Cc1ccccc1 | 0.971 (inactive) | 0.639 | -0.547 | -5.53 (inactive) | -0.613 (inactive) | -0.713 (inactive)
CN(C)CCCCNC(=O)[C@H]1C[C@H]2C(=O)N[C@@H](CCCCN(C)C)C(=O)N2[C@H]1c1cccc(OCCO)c1 | 1.64 (inactive) | 0.675 | 0.649 | -3.26 (inactive) | 0.368 (inactive) | 0.217 (inactive)
Cc1ccc(F)cc1S(=O)(=O)N[C@@H]1CCN(Cc2ccc(OC(C)C)cc2)C1 | -0.46 (inactive) | -0.701 | -0.85 | -5.27 (inactive) | 0.239 (inactive) | 1.54 (inactive)
CC(C)CN1C(=O)[C@@]2(Cc3ccccc31)c1ccccc1C(=O)N(Cc1ccccc1C(F)(F)F)[C@H]2c1ccc(CO)cc1 | -0.334 (inactive) | -0.0449 | -0.141 | 0.0026 (inactive) | -0.417 (inactive) | -0.408 (inactive)
COc1ccc([Si](C)(C)[C@H]2[C@H](CCn3cc([C@H](O)c4ccccc4)nn3)O[C@@]3(C(=O)N(Cc4ccc(N5CCC5=O)cc4)c4ccccc43)[C@@H]2C)cc1 | 0.588 (inactive) | 0.576 | -1.87 | -2.79 (inactive) | -0.162 (inactive) | -0.628 (inactive)
Cc1ccc(S[C@]2(C(=O)NC(C)C)CC(=O)N(C3Cc4ccccc4C3)[C@@H]2c2ccc(CO)cc2I)cc1 | -0.325 (inactive) | 0.86 | -0.619 | -2.24 (inactive) | 0.425 (inactive) | 0.191 (inactive)
O=C1c2ccccc2[C@@]2(Cc3ccccc3N(C3CC3)C2=O)[C@H](c2ccc(CO)cc2)N1C1CCCCC1 | -0.241 (inactive) | -0.76 | -0.323 | -2.14 (inactive) | 0.353 (inactive) | 0.349 (inactive)
C=CCOC(=O)[C@@H]1[C@H]2C(=O)O[C@H](c3ccccc3)[C@H](c3ccccc3)N2[C@H](c2ccc(OCCOC(=O)[C@H]3C[C@H]4C(=O)N[C@@H](CC(C)C)C(=O)N4[C@H]3c3ccc(O)cc3)cc2)[C@@]12C(=O)Nc1ccc(I)cc12 | 0.234 (inactive) | 0.828 | -1.79 | 0.981 (inactive) | -0.25 (inactive) | -0.115 (inactive)
CN1C(=O)C2C=CC(C(O)c3c(F)cccc3Cl)N(Nc3ccccc3)C2C1=O (stereo unspecified) | -0.108 (inactive) | 0.324 | 1.04 | -3.42 (inactive) | 0.563 (inactive) | 0.463 (inactive)
CCOC(=O)C[C@H]1[C@H](OC(=O)Cc2ccc3c(c2)OCO3)[C@@H](NC(=O)C2CCCCC2)c2cc(OCCCO)ccc2N1C(=O)c1ccc2ccccc2n1 | 1.35 (inactive) | 0.639 | -2.04 | -3.76 (inactive) | 0.404 (inactive) | -0.0148 (inactive)
O=C1O[C@@H](c2ccccc2)[C@@H](c2ccccc2)N2[C@@H](c3ccc(O)cc3)[C@]3(C(=O)Nc4ccccc43)[C@@H](C(=O)Nc3nc4ccccc4s3)[C@H]12 | 1.03 (inactive) | 0.638 | -0.247 | 2.05 (inactive) | -0.193 (inactive) | -0.259 (inactive)
C=C(/C(=C/C[C@@H](OC(=O)c1ccncc1)c1ccccc1OCCO)c1cc(C(=O)OC)ccc1OC)C(C)C | 0.214 (inactive) | 0.596 | -2.94 | -3.84 (inactive) | -1.77 (inactive) | -1.86 (inactive)
CN1C(=O)C2C=CC(C(O)Cc3ccccc3)N(N(c3ccccc3)c3ccccc3)C2C1=O (stereo unspecified) | -0.072 (inactive) | 0.645 | -0.077 | -2.48 (inactive) | 0.077 (inactive) | -0.0628 (inactive)
C[C@]1(C(=O)NC2CC2)c2ccccc2C(=O)N(Cc2ccc(OC(F)(F)F)cc2)[C@H]1c1ccc(CO)cc1 | 0.282 (inactive) | -0.923 | 0.516 | -3.59 (inactive) | -0.0307 (inactive) | -0.521 (inactive)
COc1cc2c(cc1OC)CN(C(=O)[C@H]1[C@@H]3C(=O)O[C@@H](c4ccccc4)[C@@H](c4ccccc4)N3[C@@H](c3ccc(OCCO)cc3)[C@]13C(=O)Nc1ccc(C#CCCO)cc13)CC2 | 0.527 (inactive) | 0.692 | -2.06 | 1.96 (inactive) | 0.0312 (inactive) | 0.157 (inactive)
CC=CC(O)C1C=CC2C(=O)N(c3ccccc3)C(=O)C2N1Nc1ccccc1 (stereo unspecified) | 0.228 (inactive) | 0.813 | -0.0445 | -4.14 (inactive) | 0.0716 (inactive) | -0.167 (inactive)

SMILES | composite z-score [1] | composite z-score [2] | z-score [3] | z-score [4] | z-score [5] | z-score [6]
O=C1OC[C@@H](c2ccccc2)N2CC(/C=C/c3ccccc3)=CC12 (stereo partly specified) | 0.587 (inactive) | 0.0221 | 0.643 | -1.36 (inactive) | -0.303 (inactive) | -0.493 (inactive)
COc1ccc([Si](C)(C)[C@@H]2[C@@H](CCO)O[C@]3(C(=O)N(Cc4cccc(N5C(=O)c6cccc7cccc5c67)c4)c4ccccc43)[C@H]2C)cc1 | 0.875 (inactive) | 0.635 | -2.52 | -1.52 (inactive) | -0.758 (inactive) | 0.0003 (inactive)
C=CCN1Cc2ccccc2C[C@@]2(N=C(c3ccc(OCCCO)cc3)O[C@H]2c2ccccc2)C1=O | 0.247 (inactive) | 0.691 | -2.09 | -3.98 (inactive) | -0.468 (inactive) | -0.399 (inactive)
CCOC(=O)[C@H]1C/C=C/C[C@H](C(=O)OCC)C(=O)O[C@H]2[C@@H](OC)O[C@H](CO)[C@@H](OC(=O)CCc3ccccc3)[C@@H]2OC1=O | -0.0432 (inactive) | 0.486 | -1.24 | -2.57 (inactive) | -0.0591 (inactive) | -0.23 (inactive)
[N-]=[N+]=Nc1ccccc1C[C@@]1(C(=O)O)N=C(c2ccc(OCCCO)cc2)O[C@@H]1c1ccccc1 | 0.57 (inactive) | 0.707 | -0.188 | -5.79 (inactive) | 0.167 (inactive) | 0.149 (inactive)
CN(C)CCCNC(=O)[C@@H]1c2ccccc2C(=O)N(Cc2ccc(OC(F)(F)F)cc2)[C@H]1c1ccc(CO)cc1 | 0.323 (inactive) | 0.721 | -1.9 | -3.41 (inactive) | -0.234 (inactive) | -0.296 (inactive)
COC(=O)[C@@]1(Cc2ccc(F)cc2)[C@H]2c3cc(C(=O)N4CCCC4)n(CCc4c[nH]c5ccc(OC)cc45)c3C[C@H]2CN1C(=O)c1ccccc1 | 0.804 (inactive) | 0.727 | -1.74 | -3.53 (inactive) | -0.371 (inactive) | -0.199 (inactive)
COc1cc2c(cc1OC)CN(C(=O)[C@H]1[C@@H]3C(=O)O[C@@H](c4ccccc4)[C@@H](c4ccccc4)N3[C@@H](c3ccc(OCCO)cc3)[C@]13C(=O)Nc1ccc(C#CC4(O)CCCCCC4)cc13)CC2 | 0.63 (inactive) | 0.803 | -1.88 | 2.98 (inactive) | -0.647 (inactive) | -1.2 (inactive)
CC(C)N1CC=CC23O[C@@H]4C=CCOC(=O)[C@@H]4[C@H]2C(=O)N(C(C)CO)[C@@H]3C1=O (stereo partly specified) | -0.409 (inactive) | 0.291 | 0.383 | -3.67 (inactive) | 0.113 (inactive) | -0.0881 (inactive)
COC(=O)[C@]1(CCS(=O)(=O)c2ccccc2)N=C(c2ccc(OCCCO)cc2)O[C@@H]1c1ccccc1CN=[N+]=[N-] | 0.867 (inactive) | 0.769 | -2.2 | -0.936 (inactive) | -0.375 (inactive) | -0.574 (inactive)
O=C(CS)NCCCCCCNC(=O)[C@@H]1C[C@@H]2C(=O)N3CCC[C@H]3C(=O)N2[C@@H]1c1cccc(OCCO)c1 | 1.97 (inactive) | 0.864 | 0.0153 | -3.25 (inactive) | -1.31 (inactive) | -0.971 (inactive)
CC(C)(C)OC(=O)CC[C@]1(C(=O)NCCN2CCOCC2)N=C(c2ccc(OCCCO)cc2)O[C@H]1c1ccccc1 | 0.471 (inactive) | 0.598 | 0.207 | -4.62 (inactive) | -0.103 (inactive) | 0.201 (inactive)
O=c1cccc(-c2cccc(Cl)c2)o1 | 0.165 (inactive) | 0.108 | 0.204 | -0.814 (inactive) | 0.0366 (inactive) | -0.411 (inactive)
C=C(C(=O)CC[C@H](OC(=O)c1cccnc1)c1ccc(CO)o1)C(C)C | 1.43 (inactive) | 0.62 | 0.566 | -5.25 (inactive) | 0.286 (inactive) | -0.0632 (inactive)
CO[C@H]1O[C@H](CO)[C@@H](OC(=O)Nc2ccc(C(F)(F)F)cc2)[C@H](OC(=O)Nc2ccc3c(c2)OCO3)[C@H]1OC(=O)Nc1ccc2c(c1)OCO2 | 1.22 (inactive) | 0.898 | -1.76 | -3.94 (inactive) | -0.318 (inactive) | -0.559 (inactive)
